Only some compounds are listed: those with a hit (about 2.9% of all), similar ones and a draw of the others.
ADAM17 inh: inhibitors of human ADAM17. recombinant ADAM17, EDANS/DABCYL FRET peptide cleavage. inhibition, % at 6.95 µM. hit rate 0.83% among 370,000;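 active = inhibition above the mean of compounds lying between control limits plus 3 SD, set per campaign, cut at about 8.5% in these data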
proKLK7 act: activates the human kallikrein-7 zymogen. P49862. purified proKLK7, EDANS-DABCYL substrate fluorescence; 100% is mature enzyme control, 0% vehicle. activation, % at 7 µM. hit rate 0.9% among 370,000;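 active = activation above the mean of all tested compounds plus 3 SD, computed per campaign excluding outliers beyond control limits, cut at about 13% in these data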
Target sequence (P49862 whole entry, looked up): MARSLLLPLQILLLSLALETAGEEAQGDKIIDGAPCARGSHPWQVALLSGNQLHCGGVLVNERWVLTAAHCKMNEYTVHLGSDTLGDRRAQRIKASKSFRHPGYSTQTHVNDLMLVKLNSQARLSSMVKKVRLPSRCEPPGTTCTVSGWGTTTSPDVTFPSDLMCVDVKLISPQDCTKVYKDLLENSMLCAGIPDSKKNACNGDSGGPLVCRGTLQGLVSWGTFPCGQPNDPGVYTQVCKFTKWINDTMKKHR
PLCg1 inh: PLC-gamma1 (human) inhibition, primary screen; inhibition, % at 12.2 µM; AID 720700; hit rate 0.84% among 370,000; P19174; purified PLC-gamma1, fluorogenic substrate, fluorescence; in the data active = inhibition above about 9.5%
PLC-beta3 inh: blocks human PLC-beta3 enzyme activity. AID 720704. Q01970. hit rate 0.18% among 370,000. Purified PLC-beta3, fluorogenic substrate, fluorescence. inhibition, % at 12.2 µM; in the data active = inhibition above about 11%
ADAM10 inh: inhibitors of human ADAM10; recombinant ADAM10, EDANS/DABCYL FRET peptide cleavage, 3 h; inhibition, % at 7 µM; hit rate 0.62% among 370,000; AID 720582;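 active = inhibition above a per-campaign cutoff equal to the mean of compounds falling between control-based bounds plus 3 SD, cut at about 20% in these data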
ADAM10 ctr: counter-screen for ADAM17 exosite inhibitors: inhibitors of human ADAM10. inhibition, % at 6.95 µM. AID 743256. shares compounds with ADAM17 inh. hit rate 47% among 2,900. recombinant ADAM10, EDANS/DABCYL FRET peptide cleavage, 3 h;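 active = mean inhibition over the triplicate runs exceeds the activity threshold set in the earlier primary screen, cut at about 20% in these data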
ADAM17 confirm: human ADAM17 inhibition, confirmation | shares compounds with ADAM17 inh | recombinant ADAM17, EDANS/DABCYL QFRET peptide cleavage | hit rate 65% among 2,900 | inhibition, % at 6.95 µM;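 active = mean inhibition across replicates above the hit cutoff set in the primary screen, cut at about 8.5% in these data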
Each line names hits and unclear results; the compound was inactive in the other large screens (follow-up assays come after a bar, where shown).

CCCN1CCCCC(NC(=O)c2ccccc2OC)C1=O (stereo not drawn)	none
COc1ccc(NS(=O)(=O)c2cc(OC)ccc2NC(=O)c2cc(C)oc2C)cc1	ADAM17 inh 8.8 | ADAM10 ctr inactive | ADAM17 confirm inactive
COc1ccccc1Nc1nc(N)nc(CSC(=S)N2CC(C)CC(C)C2)n1 (stereo not drawn)	ADAM17 inh 12 | ADAM10 ctr 30 | ADAM17 confirm 16
COc1ccc(C2CC(=O)C(c3ccc(C(F)(F)F)cc3)=CN2Cc2ccccc2)cc1 (stereo not drawn)	none
CCCCc1c(-c2ccccc2OC)ncn1C(C)c1ccccc1 (stereo not drawn)	none
CCc1ccc(N2CC(C)Cn3c2nc2c3c(=O)n(CCN3CCOCC3)c(=O)n2C)cc1 (stereo not drawn)	ADAM17 inh 9.1 | ADAM10 ctr inactive | ADAM17 confirm inactive
Cc1ccc(S(=O)(=O)n2ccc(-c3c(-c4ccccc4)noc3C)n2)cc1	none
Cc1cccc(NC(=O)c2nc[nH]c2C(=O)Nc2cccc(C)c2)c1	none
Cc1ccc2c(c1)C1CS(=O)(=O)N(C3CCCC3)CN1C2 (stereo not drawn)	none
CCOC(=O)c1cc2c(c(-c3cccc(C#Cc4ccc(OC)c(OC)c4)c3)n1)[C@@H](CCO)N(S(=O)C(C)(C)C)C2 (stereo partly drawn)	ADAM17 inh 8.8 | ADAM10 ctr inactive | ADAM17 confirm 10
O=c1[nH]cccc1-c1nc2ccccc2n1Cc1ccc(F)cc1	none
CCC(C(=O)NC(C)(C)C)n1c(-c2cccc(NC(C)=O)c2)nc2ccccc21 (stereo not drawn)	none
COc1ccc(-c2ccc3c(n2)CCCN3S(=O)(=O)c2ccccc2C)cc1	none
Cc1cccc(C(=O)Nc2nc3ncccn3c2-c2ccccc2)c1	none
Cc1ccc2c(c1)[C@H]1[C@H](CO2)[C@H](c2ccccc2)[C@]2(C)C(=O)N(Cc3ccc(Cl)cc3)CC(=O)N12	ADAM17 inh 12 | ADAM10 ctr inactive | ADAM17 confirm 12
COc1cc(/C=N/n2c(-c3ccc4c(c3)NC(=O)CO4)csc2=Nc2cccc(C)c2)ccc1O	ADAM17 inh 9.3 | ADAM10 ctr inactive | ADAM17 confirm 9.8
CCOC(=O)c1ccc(-n2c(O)c(/C=N/NC(=O)C3COc4ccccc4O3)c3ccccc3c2=O)cc1 (stereo not drawn)	ADAM17 inh 10 | ADAM10 ctr inactive | ADAM17 confirm inactive
CC[C@@]1(C(=O)OC)N[C@H](CN(C)S(=O)(=O)c2ccc(-c3ccccc3)cc2)[C@@H]2C(=O)N(C)C(=O)[C@@H]21	ADAM17 inh 13 | ADAM10 ctr inactive | ADAM17 confirm inactive
CCOCCn1c(CN2CCN(c3ccc(OC)cc3)CC2)nc2c1c(=O)n(C)c(=O)n2C	none
Cc1ccccc1C1c2[nH]c3ccccc3c2C[C@H]2C(=O)N(C3CCN(Cc4ccccc4)CC3)CC(=O)N12 (stereo partly drawn)	ADAM17 inh 8.7 | ADAM10 ctr 26 | ADAM17 confirm 14
C=CCN1C(=O)c2n[nH]c(C(C)C)c2C1c1ccc(C)cc1 (stereo not drawn)	none
Cc1cc(OCC(=O)N2CCC(C(=O)O)CC2)c2c(C)cc(=O)oc2c1	none
O=C(NC(CSCc1ccccc1)C(=O)N/N=C/c1ccc(O)cc1O)c1ccc([N+](=O)[O-])cc1 (stereo not drawn)	ADAM17 inh 14 | ADAM10 ctr inactive | ADAM17 confirm 17
CCOC(=O)c1sc(SC)c2c1CCCC2=O	ADAM17 inh 9.3 | ADAM10 ctr inactive | ADAM17 confirm inactive
O=C(CN1C(=O)C(c2ccc(F)cc2)=NC12CCCC2)Nc1ccc(F)cc1	none
Nn1c(COc2cccc(Br)c2)nnc1SCC(=O)N1CCc2ccccc2C1	ADAM17 inh 12 | ADAM10 ctr inactive | ADAM17 confirm inactive
O=S(=O)(c1ccccc1)N(CC(O)Cn1c2ccccc2c2ccccc21)c1ccccc1 (stereo not drawn)	ADAM17 inh 14.0 | ADAM10 ctr inactive | ADAM17 confirm 17.1
CCCNC(=O)c1cc2c(c(-c3cccc(-c4ccc(F)cc4)c3)n1)[C@H](CCO)N(S(=O)C(C)(C)C)C2 (stereo partly drawn)	ADAM17 inh 10 | ADAM10 ctr inactive | ADAM17 confirm 10
CCOC(=O)C1CCN(C(c2cc3ccc(C)c(C)c3[nH]c2=O)c2nnnn2C2CCCCC2)CC1 (stereo not drawn)	none
CCOc1ccc(N=C2SC(C(=O)Nc3ccccc3C#N)C(N)=C2C(=O)Nc2ccc(Cl)cc2)cc1 (stereo not drawn)	ADAM17 inh 9.4 | ADAM10 ctr 21 | ADAM17 confirm 16
CN(Cc1ccccc1)C(=O)c1[nH]cnc1C(=O)Nc1ccccc1	none
Cc1ccc(S(=O)(=O)N(C)CC(O)Cn2c3ccccc3c3ccccc32)cc1 (stereo not drawn)	ADAM17 inh 11.2 | ADAM10 ctr 21.4 | ADAM17 confirm 11.3
CCOc1ccc(C2C=C(c3ccc(F)cc3)Nc3ncnn32)cc1 (stereo not drawn)	none
COc1ccc(C2c3[nH]c4ccccc4c3C[C@H]3C(=O)N(C4CCN(Cc5ccccc5)CC4)CC(=O)N23)c(OC)c1 (stereo partly drawn)	none
c1ccc2c(c1)[nH]c1ccccc12	none
Cc1ccn2c(NC(C)(C)C)c(-c3cccs3)nc2c1	none
CC(C)(C)OC(=O)N(Cc1ccccc1)Cc1ccccc1OCc1ccc(NC(=O)C2CCC2)cc1	ADAM17 inh 13 | ADAM10 ctr inactive | ADAM17 confirm 11
CC(C)=CCCC1=CC[C@H]2[C@@H](C1)C(C(C)C)=CC(=O)[C@@]2(C)O	none
O=C(NCCc1ccccc1)OCc1cn(Cc2ccc(C(F)(F)F)cc2)nn1	none
CCOc1ccccc1NC(=O)C(OC(=O)c1ccc(O)cc1)c1ccccc1 (stereo not drawn)	ADAM17 inh 9.6 | ADAM10 ctr 33 | ADAM17 confirm 20
CCCc1ccc(C(C)NC(=S)NCc2ccc(F)cc2)cc1 (stereo not drawn)	ADAM17 inh 9.1 | ADAM10 ctr 34 | ADAM17 confirm 17
Cc1ccc(S(=O)(=O)N/N=C/c2cccc3nccnc23)cc1	ADAM17 inh 8.8 | ADAM10 ctr inactive | ADAM17 confirm inactive
Cc1c(C(=O)NC(=S)Nc2ccc(NC(=O)c3cccs3)cc2)cccc1[N+](=O)[O-]	ADAM17 inh 12 | ADAM10 ctr 29 | ADAM17 confirm 20
Cc1ccc2c(c1)N(CCCC(=O)N(C)Cc1ccccc1F)C(=O)CO2	none
